Data published in PubChem BioAssay (NCI).
This is part of a sample that, as a whole, favours compounds with a hit. Of some 83,000 tested, about 20% had one in any assay.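 Cells were grown in 96-well plates and exposed to the test compound at a single concentration for 48 hours; results are reported as percent growth, with values below 10 considered active.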 Unmarked numbers belong to inactive results. Active and inactive are the calls of the source.

Tests used:
Assay in all cases: NCI-60 one-dose screen, 48 h (100 = growth as untreated, 0 = no growth, -100 = all killed)
Details in all cases: 10 µM unless noted
HCT-15 colon = system: HCT-15 colon
HT29 colon = system: HT29 colon
SNB-75 CNS = system: SNB-75 CNS
SNB-19 CNS = system: SNB-19 CNS
U251 CNS = system: U251 CNS
PC-3 prostate = system: PC-3 prostate
SK-MEL-5 melanoma = system: SK-MEL-5 melanoma
UACC-62 melanoma = system: UACC-62 melanoma
LOX IMVI melanoma = system: LOX IMVI melanoma
SK-MEL-28 melanoma = system: SK-MEL-28 melanoma

| SMILES | growth (HCT-15 colon) | growth (HT29 colon) | growth (SNB-75 CNS) | growth (SNB-19 CNS) | growth (U251 CNS) | growth (PC-3 prostate) | growth (SK-MEL-5 melanoma) | growth (UACC-62 melanoma) | growth (LOX IMVI melanoma) | growth (SK-MEL-28 melanoma) |
| --- | --- | --- | --- | --- | --- | --- | --- | --- | --- | --- |
| CN(C)CCCNc1nn2c(=O)c3ccccc3nc2c2ccccc12 | 55.3% | 32.6% | 51.2% | 69.7% | 57.2% | 62.1% | 52.6% | 67.3% | 33.8% | 93.2% |
| CC1CN(CC(O)c2ccc(Br)cc2)CCO1 (stereo not given) | 107% | 113% | 91.4% | 105% | 95.8% | 101% | 108% | 108% | 107% | 119% |
| COc1ccc2c(c1)CC/C(=C\c1ccc(OCC(=O)Nc3nc4ccccc4s3)cc1)C2=O | 102% | 103% | 95.2% | 100% | 81.4% | 74.1% | 91.6% | 86% | -88.6% (active) | 112% |
| C#C[C@]1(O)CCC2C3CCc4cc(O)ccc4C3CC[C@@]21C (stereo not given in full) | 31.9% | 11.7% | 38.8% | 53.1% | 32.2% | 64.9% | 8.95% (active) | 30.5% | 41.8% | 59.2% |
| Cc1n(Cc2ccc3ccccc3c2)c2ccccc2[n+]1Cc1ccc2ccccc2c1 | 15.7% | -53.3% (active) | -46.2% (active) | -91.7% (active) | -87.6% (active) | -68.1% (active) | -97.6% (active) | -57.9% (active) | -89% (active) | -58% (active) |
| COc1cnc2c(c1)C(=O)c1c-2n(CCCNC2=NCCS2)c(=O)c2cc(F)ccc12 | 43.3% | 22.2% | 33.1% | 54.6% | 12.1% | 36.9% | 0.102% (active) | 17.4% | -73.8% (active) | 79.2% |
| O=C(COc1ccc(/C=C2\Oc3ccc4ccccc4c3C2=O)cc1)c1ccc(Cl)cc1 | 92% | 87.2% | 83% | 98.3% | 94.7% | 93.8% | 92.6% | 94.3% | 53.7% | 112% |
| CCSCC1CC(O)(c2ccccc2)C(c2ccccc2)C(c2ccc(Cl)cc2)O1 (stereo not given) | 7.75% (active) | 13.5% | 59.4% | 28.5% | 5.12% (active) | 4.66% (active) | -94.8% (active) | 0.0955% (active) | -85.2% (active) | -18.7% (active) |
| COC(=O)Nc1ccc2ccc3c(NC(=O)OC)ccc4ccc1c2c43 (tested in a mixture with another compound) | 35.6% | 30.6% | 50.7% | 60.8% | 41% | 48.4% | 37.3% | 41.5% | 32.9% | 73.3% |
| OC(c1cc(-c2cccc(Cl)c2)nc2ccccc12)C1CCCCN1 (stereo not given) | -61.9% (active) | -74.5% (active) | -5.41% (active) | 18.1% | -85.1% (active) | -26.2% (active) | -67.5% (active) | -41.2% (active) | -90.7% (active) | -94.2% (active) |
| O=C1OC2(c3ccccc31)c1ccccc1-c1ccccc12 | 71.4% | 74.6% | 61.2% | 83% | 63.6% | 74.4% | 78.9% | 57.4% | 77.6% | 74.5% |
| O=C(Nc1nn2c(-c3cc(C(F)(F)F)cc(C(F)(F)F)c3)nnc2s1)C1CCCC1 | 13.6% | -28.7% (active) | 37.9% | 26.6% | 4.37% (active) | 8.85% (active) | -69.6% (active) | 7.5% (active) | 13.1% | 30.4% |
| O[N+]1=CC=CCC1=S.On1ccccc1=S.[Zn] | -57% (active) | -47.5% (active) | -75.3% (active) | -93% (active) | -86.8% (active) | -50.8% (active) | -93.5% (active) | -78.3% (active) | -70.3% (active) | -87.3% (active) |
| CC1Cc2ccccc2N1C(=O)c1ccc(C(=O)c2ccccc2)cc1 (stereo not given) | 86% | 89.4% | 94.3% | 90.5% | 63.5% | 97% | 74.2% | 73.6% | 83% | 99.5% |
| N[C@H](CS)C(=O)O | 96.6% | 95.9% | 84.2% | 96.1% | 105% | 94.1% | 105% | 99.9% | 100% | 125% |
| O=C1Nc2ccc(C(=O)O)c(O)c2C1=O | 110% | 117% | 103% | 107% | 106% | 95.7% | 104% | 101% | 54.5% | 111% |
| O=C(C(=O)c1cc(Br)ccc1O)c1cc(Br)ccc1O | 54% | 93.7% | 59.8% | 37.9% | 43.6% | 46.5% | 14.7% | 11.7% | 39.1% | 51.1% |
| NC(=O)c1cc(Br)cc(Br)c1NS(=O)(=O)c1ccccc1 | 100% | 110% | 68.2% | 105% | 108% | 89.2% | 98.2% | 94.9% | 99.4% | 110% |
| CC(=O)c1ccc(NS(=O)(=O)c2ccc([N+](=O)[O-])cc2)cc1 | 95.2% | 108% | 97.7% | 87.9% | 103% | 93.1% | 96.9% | 75.1% | 98.8% | 123% |
| CCSc1nc(-c2ccco2)n2nc(-c3ccco3)cc2n1 | 78.1% | 99.4% | 83.2% | 113% | 96.8% | 95.7% | 78.3% | 89.8% | 88.3% | 120% |
| Cc1[nH]cnc1/C=C1\SC(N2CCCCC2)=NC1=O | 107% | 108% | 111% | 102% | 108% | 106% | 103% | 100% | 97.7% | 119% |
| C(#Cc1ccccc1C#Cc1ccccn1)c1ccc(OCCCCCCOc2ccc(C#Cc3ccccc3C#Cc3ccccn3)cc2)cc1 | 41.2% | 93% | 92.6% | 72.5% | 50.3% | 39.6% | 20.6% | 23.9% | 14.7% | 81.8% |
| Nc1nc2c(nnn2Cc2ccc(Cl)c(Cl)c2)c(=O)[nH]1 | 98.7% | 100% | 90.5% | 95.1% | 96.6% | 79.3% | 107% | 73.9% | 93.9% | 111% |
| COc1ccc2c(c1)[n+](=O)c(C(=O)/C=C/c1cc(OC)c(OC)c(OC)c1)c(C)n2[O-] | 49.2% | 85.2% | 62.2% | 67.1% | 55.6% | 59.9% | 50.8% | 64.7% | 55.1% | 69.1% |
| Cc1cnc2nc(-c3ccc(N(C)C)cc3)cn2c1 | 107% | 112% | 133% | 107% | 110% | 121% | 99.4% | 96% | 106% | 123% |
| Cc1ccc2nc(SCC(=O)Nc3ccc(-c4nc5ccccc5s4)c(Cl)c3)[nH]c2c1 | 101% | 106% | 94.6% | 102% | 105% | 107% | 102% | 90.3% | 107% | 118% |
| O=c1ccn(C2CC=C(CO)O2)c(=O)[nH]1 (stereo not given) | 105% | 111% | 108% | 108% | 102% | 85.9% | 90% | 91.7% | 94% | 106% |
| CC1C(=O)NC2=Nc3ccccc3C(=O)NN21 (stereo not given) | 108% | 103% | 86.7% | 107% | 101% | 92.4% | 94.5% | 92.2% | 95.4% | 120% |
